The results in this text go back to PubChem BioAssay (NCATS).

Values without a mark were called inactive. Records with an inconclusive call do not appear. Activity calls are given as the source filed them. Unless noted, calls follow the shape of the dose curve; as a rule, active = well fitted curve in either direction with a large enough effect (not every such curve was filed as active); inconclusive = small, poorly fitted or top-dose-only effect, or another doubt; inactive = flat fitted curve, though single readings scatter. Some results are limits rather than exact numbers.

Chain of Cytochrome P450 3A4 (Homo sapiens) (P08684 whole entry, looked up): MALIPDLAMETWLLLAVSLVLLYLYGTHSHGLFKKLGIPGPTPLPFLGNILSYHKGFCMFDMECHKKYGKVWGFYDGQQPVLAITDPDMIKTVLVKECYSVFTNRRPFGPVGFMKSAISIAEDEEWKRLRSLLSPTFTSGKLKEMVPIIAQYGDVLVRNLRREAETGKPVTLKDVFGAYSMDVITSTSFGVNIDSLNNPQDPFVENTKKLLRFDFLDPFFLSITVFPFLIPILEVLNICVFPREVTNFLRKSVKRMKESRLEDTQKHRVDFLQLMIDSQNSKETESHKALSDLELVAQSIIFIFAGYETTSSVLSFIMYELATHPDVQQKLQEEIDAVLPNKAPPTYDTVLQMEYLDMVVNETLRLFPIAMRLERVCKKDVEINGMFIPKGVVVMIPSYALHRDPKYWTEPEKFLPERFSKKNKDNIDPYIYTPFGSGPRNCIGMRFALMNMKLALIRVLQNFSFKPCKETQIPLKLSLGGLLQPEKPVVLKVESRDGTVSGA
Chain of Tumor susceptibility gene 101 protein (Homo sapiens) (Q99816 whole entry, looked up, the tested form may be a part): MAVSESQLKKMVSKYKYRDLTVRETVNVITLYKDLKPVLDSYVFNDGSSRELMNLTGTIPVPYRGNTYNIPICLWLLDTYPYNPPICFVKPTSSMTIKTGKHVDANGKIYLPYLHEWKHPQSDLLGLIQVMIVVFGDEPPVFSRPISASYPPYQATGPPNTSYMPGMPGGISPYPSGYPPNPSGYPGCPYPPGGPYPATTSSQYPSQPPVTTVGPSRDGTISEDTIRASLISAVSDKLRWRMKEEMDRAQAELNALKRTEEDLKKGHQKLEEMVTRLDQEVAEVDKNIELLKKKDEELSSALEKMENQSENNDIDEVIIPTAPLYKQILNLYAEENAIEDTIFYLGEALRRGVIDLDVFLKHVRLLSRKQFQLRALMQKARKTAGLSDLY
Chain of Lysosomal acid glucosylceramidase (Homo sapiens) (P04062 whole entry, looked up): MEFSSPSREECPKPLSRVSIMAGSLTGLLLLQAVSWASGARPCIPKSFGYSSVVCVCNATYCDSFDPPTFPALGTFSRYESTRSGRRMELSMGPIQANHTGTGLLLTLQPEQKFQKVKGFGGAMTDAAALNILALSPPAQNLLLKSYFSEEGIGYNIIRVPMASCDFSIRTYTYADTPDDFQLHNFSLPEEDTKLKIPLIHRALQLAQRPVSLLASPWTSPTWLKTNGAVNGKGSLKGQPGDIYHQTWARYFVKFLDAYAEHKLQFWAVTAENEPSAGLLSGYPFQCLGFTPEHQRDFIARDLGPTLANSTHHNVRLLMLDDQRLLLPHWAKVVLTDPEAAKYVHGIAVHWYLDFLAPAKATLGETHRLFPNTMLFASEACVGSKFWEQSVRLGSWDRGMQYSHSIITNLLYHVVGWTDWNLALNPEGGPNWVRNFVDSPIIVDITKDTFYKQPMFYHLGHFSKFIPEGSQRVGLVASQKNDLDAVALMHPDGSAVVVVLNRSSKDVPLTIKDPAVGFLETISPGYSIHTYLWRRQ
Chain of 3',5'-cyclic-AMP phosphodiesterase 4B (Homo sapiens) (Q07343 whole entry, looked up): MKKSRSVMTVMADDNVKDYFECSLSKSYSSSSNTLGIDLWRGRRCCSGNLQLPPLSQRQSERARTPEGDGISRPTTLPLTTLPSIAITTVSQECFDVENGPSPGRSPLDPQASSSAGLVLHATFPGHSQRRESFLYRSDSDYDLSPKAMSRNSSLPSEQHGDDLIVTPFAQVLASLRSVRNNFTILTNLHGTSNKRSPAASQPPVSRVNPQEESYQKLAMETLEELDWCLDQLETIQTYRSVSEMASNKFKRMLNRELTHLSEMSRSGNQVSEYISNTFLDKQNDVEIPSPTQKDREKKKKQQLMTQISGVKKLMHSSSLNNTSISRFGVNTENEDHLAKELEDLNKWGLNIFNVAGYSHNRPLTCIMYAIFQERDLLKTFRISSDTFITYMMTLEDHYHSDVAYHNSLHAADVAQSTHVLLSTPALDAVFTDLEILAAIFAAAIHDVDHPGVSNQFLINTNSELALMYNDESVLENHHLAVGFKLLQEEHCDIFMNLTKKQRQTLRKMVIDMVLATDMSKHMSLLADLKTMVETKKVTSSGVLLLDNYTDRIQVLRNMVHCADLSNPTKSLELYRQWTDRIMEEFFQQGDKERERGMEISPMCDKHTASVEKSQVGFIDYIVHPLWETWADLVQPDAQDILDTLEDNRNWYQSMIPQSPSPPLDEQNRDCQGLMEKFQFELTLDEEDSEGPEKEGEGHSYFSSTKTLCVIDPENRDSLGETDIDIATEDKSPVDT
Chain of Cytochrome P450 1A2 (Homo sapiens) (P05177 whole entry, looked up): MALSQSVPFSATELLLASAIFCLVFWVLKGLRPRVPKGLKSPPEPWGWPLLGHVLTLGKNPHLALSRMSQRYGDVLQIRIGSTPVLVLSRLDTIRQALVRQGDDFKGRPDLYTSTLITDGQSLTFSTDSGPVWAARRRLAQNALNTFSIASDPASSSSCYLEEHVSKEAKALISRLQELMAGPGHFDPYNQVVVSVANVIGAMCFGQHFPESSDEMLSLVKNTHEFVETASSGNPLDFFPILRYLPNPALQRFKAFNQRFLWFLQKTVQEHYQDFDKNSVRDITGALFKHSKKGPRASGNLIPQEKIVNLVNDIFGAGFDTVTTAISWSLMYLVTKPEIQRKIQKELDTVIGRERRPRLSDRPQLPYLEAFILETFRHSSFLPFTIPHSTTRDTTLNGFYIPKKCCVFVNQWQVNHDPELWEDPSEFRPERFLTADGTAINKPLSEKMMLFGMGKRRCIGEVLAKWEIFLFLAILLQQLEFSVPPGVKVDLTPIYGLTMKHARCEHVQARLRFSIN
Chain of Glucocorticoid receptor (Homo sapiens) (P04150 whole entry, looked up): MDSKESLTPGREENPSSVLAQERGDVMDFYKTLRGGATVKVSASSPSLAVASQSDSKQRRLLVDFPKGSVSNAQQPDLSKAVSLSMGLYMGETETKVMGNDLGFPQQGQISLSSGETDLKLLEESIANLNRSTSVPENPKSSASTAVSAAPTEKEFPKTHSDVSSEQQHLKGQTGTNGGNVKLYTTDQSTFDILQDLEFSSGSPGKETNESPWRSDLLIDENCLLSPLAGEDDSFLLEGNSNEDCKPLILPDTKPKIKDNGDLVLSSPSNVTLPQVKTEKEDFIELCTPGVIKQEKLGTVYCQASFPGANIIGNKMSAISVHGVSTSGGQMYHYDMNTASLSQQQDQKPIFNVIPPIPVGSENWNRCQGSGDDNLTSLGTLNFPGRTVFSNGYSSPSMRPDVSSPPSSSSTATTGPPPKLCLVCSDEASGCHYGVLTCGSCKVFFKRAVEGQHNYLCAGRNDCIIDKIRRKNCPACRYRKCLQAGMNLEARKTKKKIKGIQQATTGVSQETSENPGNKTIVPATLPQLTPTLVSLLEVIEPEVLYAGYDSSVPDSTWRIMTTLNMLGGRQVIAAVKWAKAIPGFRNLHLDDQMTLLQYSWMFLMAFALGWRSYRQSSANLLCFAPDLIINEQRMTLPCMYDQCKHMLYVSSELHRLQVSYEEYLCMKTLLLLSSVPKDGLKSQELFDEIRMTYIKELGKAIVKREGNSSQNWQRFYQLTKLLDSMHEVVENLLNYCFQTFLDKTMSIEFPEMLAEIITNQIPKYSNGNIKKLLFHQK

One assay addresses Lysosomal acid glucosylceramidase (Homo sapiens) (UniProt P04062). The assay is described as follows: Glucocerebrosidase-p2 (AID 348; in the data active = potency below about 10 µM; also: potency is read from the fitted curve at half-maximal effect). The note with it: purified GBA, blue fluorogenic substrate, 40 min. In outline: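 Normal human glucocerebrosidase (0.2 nM) with blue fluorogenic substrate (80 uM final) in citrate/phosphate pH 5.9 with 10mM sodium taurocholate, 0.01% tween-20; 40 min RT, NaOH/glycine stop; fluorescence Ex 365/Em 440; AC50 from a titration from 0.6 nM upwards.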
For `CN(C)c1ncc2nc(CCc3ccccc3)c(=O)n(-c3ccccc3)c2n1`, the Potency was > 11.4 µM.
Same read-out and setting: for `COc1cccc(Nc2ncc3nc(-c4cc(F)cc(F)c4)c(=O)n(CCC#N)c3n2)c1` the value was > 11.4 µM; for `CC(=O)N1CCC2(CCCN(c3ccc(-c4ccccc4)cc3)C2)CC1`, > 11.4 µM; for `CCNc1ncc2nc(-c3cccs3)c(=O)n(CCC#N)c2n1`, > 11.4 µM.

System in another assay: not listed separately
The experiment in a line: AP1 Signaling Pathway (AID 357).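 Also: ME-180 reporter cells stimulated with EGF at its EC50 level; % is scaled to controls: 0 for no effect and ±100 for the full control effect.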 The settings on record: ME-180 AP-1-bla reporter, EGF-induced, beta-lactamase ratio, 5 h; at 7.69 µM (top of the series) unless noted. In outline: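 A ratiometric CCF4 readout (405 nm excitation; 460 and 530 nm emission) quantified AP-1-driven beta-lactamase in ME-180 cells after 5 h with compound and EC50 EGF; AC50 values were derived for activators and inhibitors.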
With `CN1CC=C2C(C#N)=C(N)C(C#N)(C#N)[C@H](c3cccc(Cl)c3)C2C1` (some centres not stated), the activity change, negative = inhibition was -16.2% [at 17.2 µM].
For the compound `CC(=O)N1CCC2(CCCN(c3ccc(-c4ccccc4)cc3)C2)CC1`, the activity change, negative = inhibition was -10.1%.
Take `CCNc1ncc2nc(-c3cccs3)c(=O)n(CCC#N)c2n1`: the activity change, negative = inhibition is -3.58%.

Another assay deals with Cytochrome P450 1A2 (Homo sapiens) (UniProt P05177). The experiment in a line: p450-cyp1a2 (AID 410; calls by dose curve; also: potency is read from the fitted curve at half-maximal effect). The note with it: recombinant CYP1A2, luciferin-ME demethylation, luminescence; series mostly up to 57 µM; activity change, negative = inhibition: at the top concentration. In short, it runs like this:
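O-Demethylation of luciferin 6' methyl ether by human CYP1A2 is monitored as luciferase luminescence. Substrate sits at Km (100uM); enzyme is 20nM. Values are scaled to 57 uM furafylline as maximal inhibition.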
With `COc1cccc(Nc2ncc3nc(-c4ccc(F)cc4)c(=O)n(CCC#N)c3n2)c1`, the Potency was 3.98 µM (active).
With `CN(C)c1ncc2nc(CCc3ccccc3)c(=O)n(-c3ccccc3)c2n1`, the Potency was 0.794 µM (active).
Still for that read-out and setting: with `CCNc1ncc2nc(-c3cccs3)c(=O)n(CCC#N)c2n1` the figure was 3.16 µM (active).

System in a further assay: not listed separately
The experiment in a line: NFAT Signaling Pathway (AID 444).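 Also: carbachol stimulus at about its EC50 of 1 µM final; % is scaled to controls: 0 for no effect and ±100 for the full control effect.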 The settings on record: Jurkat NFAT-bla M1, carbachol, beta-lactamase ratio, 5 h; at 7.69 µM (top of the series) unless noted. In short, it runs like this:
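Jurkat cells with NFAT-driven β-lactamase reporter and co-expressed M1 receptor, stimulated with carbachol (final 1 uM, ~EC50), compound titration, 5 h at 37 °C. CCF4 loaded 1 h at RT; 460/530 nm ratio gave %activity and AC50.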
For `COc1cccc(Nc2ncc3nc(-c4ccc(F)cc4)c(=O)n(CCC#N)c3n2)c1`, the activity change, negative = inhibition was -6.29%.
Consider `CN(C)c1ncc2nc(CCc3ccccc3)c(=O)n(-c3ccccc3)c2n1`, for which the activity change, negative = inhibition is 12.7%.
For `CC(=O)N1CCC2(CCCN(c3ccc(-c4ccccc4)cc3)C2)CC1`, the activity change, negative = inhibition was -24.3%.
As to `CCNc1ncc2nc(-c3cccs3)c(=O)n(CCC#N)c2n1`, the activity change, negative = inhibition is -2.96%.

System in the next assay: not listed separately
The assay is described as follows: Stat Signaling Pathway (AID 446).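 Also: ME-180 cervical cancer cells given 40 pM IL-6 alongside compound; SIE-controlled beta-lactamase reporter measured as 460/530 nm FRET emission ratio; % is scaled to controls: 0 for no effect and ±100 for the full control effect.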 The settings on record: ME-180 (cervical carcinoma) SIE beta-lactamase reporter, IL-6 stimulated, 5 h; series mostly up to 7.69 µM; activity, negative = inhibition: at the top concentration. In outline: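 Overnight-plated ME-180 cells bearing a STAT Inducible Element beta-lactamase reporter; 5 h co-exposure to compound and 40 pM IL-6; values normalized to 300 pM IL-6 and 125 nM JAK inhibitor controls.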
On to `COc1cccc(Nc2ncc3nc(-c4ccc(F)cc4)c(=O)n(CCC#N)c3n2)c1`, for which the “activity, negative = inhibition” value was -26.2%.
Turning to `CN(C)c1ncc2nc(CCc3ccccc3)c(=O)n(-c3ccccc3)c2n1`, the “activity, negative = inhibition” value was 2.1%.
`CN1CC=C2C(C#N)=C(N)C(C#N)(C#N)[C@H](c3cccc(Cl)c3)C2C1` (some centres not stated): the “activity, negative = inhibition” value was 11.3% [at 17.2 µM].
Same read-out and setting: for `COc1cccc(Nc2ncc3nc(-c4cc(F)cc(F)c4)c(=O)n(CCC#N)c3n2)c1` the value was -19.2%.
Consider `CC(=O)N1CCC2(CCCN(c3ccc(-c4ccccc4)cc3)C2)CC1`, for which the “activity, negative = inhibition” value was -11%.
Take `CCNc1ncc2nc(-c3cccs3)c(=O)n(CCC#N)c2n1`: the “activity, negative = inhibition” value was 3.12%.

A further assay has as its target Glucocorticoid receptor (Homo sapiens) (UniProt P04150). The assay is described as follows: GR-GFP Redistribution (AID 450;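 active = compounds whose dose series gives a full or clear partial fitted curve of increased nuclear translocation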; also: potency is read from the fitted curve at half-maximal effect). The settings on record: U2OS GR-GFP nuclear translocation, laser cytometry, 2 h.
For the compound `COc1cccc(Nc2ncc3nc(-c4ccc(F)cc4)c(=O)n(CCC#N)c3n2)c1`, the Potency is > 9.22 µM.
For the compound `CN(C)c1ncc2nc(CCc3ccccc3)c(=O)n(-c3ccccc3)c2n1`, the Potency is > 9.22 µM.
Turning to `CN1CC=C2C(C#N)=C(N)C(C#N)(C#N)[C@H](c3cccc(Cl)c3)C2C1` (some centres not stated), the Potency was > 20.6 µM.
Take `COc1cccc(Nc2ncc3nc(-c4cc(F)cc(F)c4)c(=O)n(CCC#N)c3n2)c1`: the Potency was > 9.22 µM.
`CCNc1ncc2nc(-c3cccs3)c(=O)n(CCC#N)c2n1`: the Potency is > 9.22 µM.

For the next assay the target is unchanged. The experiment in a line: GR-EFC Redistribution (AID 451; calls by dose curve; also: potency is read from the fitted curve at half-maximal effect). The settings on record: CHO-K1 GR-EFC translocation, beta-gal luminescence, 2 h. In short, it runs like this: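 CHO-K1 cells expressing nuclear EA and GR-ED fragments of b-gal; compounds titrated up to 46 uM final, 2 h at 37 C. GR nuclear translocation read as complemented b-gal luminescence after 1 h RT detection.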
For `COc1cccc(Nc2ncc3nc(-c4ccc(F)cc4)c(=O)n(CCC#N)c3n2)c1`, the Potency is > 46 µM.
The same measure, in the same setting: for `CN(C)c1ncc2nc(CCc3ccccc3)c(=O)n(-c3ccccc3)c2n1` the value was > 46 µM; for `COc1cccc(Nc2ncc3nc(-c4cc(F)cc(F)c4)c(=O)n(CCC#N)c3n2)c1`, > 46 µM.
In the case of `CC(=O)N1CCC2(CCCN(c3ccc(-c4ccccc4)cc3)C2)CC1`, the Potency is > 46 µM.
For the compound `CCNc1ncc2nc(-c3cccs3)c(=O)n(CCC#N)c2n1`, the Potency was > 46 µM.

In a further assay the target is Mitogen-activated protein kinase 10 (Mus musculus) (UniProt Q61831). The assay is described as follows: JNK3 AlphaScreen Assay (AID 530).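 Also: kinase came from lysate of stimulated human HepG2 cells; signal reports phosphorylation of biotinylated GST-cJun 1-79 at Ser73 with 10 µM ATP; % is scaled to controls: 0 for no effect and ±100 for the full control effect.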 The note with it: JNK3 lysate, c-Jun phosphorylation; series mostly up to 57.1 µM; activity change, negative = inhibition: at the top concentration. In short, it runs like this:
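Activity was read by AlphaScreen after JNK3-containing HepG2 lysate (cytokine pre-activated) phosphorylated biotinylated GST-cJun with 10 uM ATP at room temperature. Phospho-Ser73 cJun antibody with Protein-A acceptor beads provided detection.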
A general note: Bead proximity is the source of the signal in Alpha formats.
Consider `COc1cccc(Nc2ncc3nc(-c4ccc(F)cc4)c(=O)n(CCC#N)c3n2)c1`, for which the “activity change, negative = inhibition” value is 1.38%.
The same measure, in the same setting: with `CN(C)c1ncc2nc(CCc3ccccc3)c(=O)n(-c3ccccc3)c2n1` the figure was 22.2%; with `COc1cccc(Nc2ncc3nc(-c4cc(F)cc(F)c4)c(=O)n(CCC#N)c3n2)c1`, -14.8%.
As for `CC(=O)N1CCC2(CCCN(c3ccc(-c4ccccc4)cc3)C2)CC1`, the “activity change, negative = inhibition” value was -25.4%.

The next assay addresses 3',5'-cyclic-AMP phosphodiesterase 4B (Homo sapiens) (UniProt Q07343). The assay is described as follows: qHTS Assay for Inhibitors of PDE-IV (AID 607; active = well fitted activation curve with a large enough effect in the main read-out, with a control signal flat, not every such curve was filed as active; also: % of control where 0% means no effect). The note with it: HEK293 ACTOne CNG channel cells, membrane potential fluorescence; series mostly up to 22.9 µM; activation (PDE inhibition): at the top concentration. In outline: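 Live HEK293 cells with a modified cyclic nucleotide-gated (CNG) channel report intracellular cAMP via membrane-potential dye fluorescence (ex 535/em 590 nm). Endogenous PDE-IV was targeted. Compounds were tested at up to 22.9 uM final; RO 20-1724 100 uM served as control.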
In general terms: Quantitative high-throughput screening tests each substance at several concentrations.
Turning to `COc1cccc(Nc2ncc3nc(-c4ccc(F)cc4)c(=O)n(CCC#N)c3n2)c1`, the “activation (PDE inhibition)” value is 2.75%.
`COc1cccc(Nc2ncc3nc(-c4cc(F)cc(F)c4)c(=O)n(CCC#N)c3n2)c1`: the “activation (PDE inhibition)” value is -4.78%.
In the case of `CC(=O)N1CCC2(CCCN(c3ccc(-c4ccccc4)cc3)C2)CC1`, the “activation (PDE inhibition)” value is -16.6%.

The target in a further assay is Cytochrome P450 3A4 (Homo sapiens) (UniProt P08684). The assay is described as follows: qHTS Assay for Activators of Cytochrome P450 3A4 (AID 885; active = well fitted curve in the direction sought with a large enough effect; an effect the other way counts as inactive or inconclusive; also: nearly all actives have a fitted effect of over 65% in size). The settings on record: recombinant CYP3A4, Luciferin-PPXE luminescence, 60 min; series mostly up to 57.1 µM; activity change, positive = activation: at the top concentration. In outline:
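Using 20nM recombinant human CYP3A4 in potassium phosphate (200mM), substrate Luciferin-PPXE at 25uM, luminescent luciferin detection followed a 60-min RT NADPH reaction; data scaled to 57 uM ketoconazole.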
Take `COc1cccc(Nc2ncc3nc(-c4ccc(F)cc4)c(=O)n(CCC#N)c3n2)c1`: the “activity change, positive = activation” value is -88.5%.
With `CN(C)c1ncc2nc(CCc3ccccc3)c(=O)n(-c3ccccc3)c2n1`, the “activity change, positive = activation” value was -65.3%.
As to `COc1cccc(Nc2ncc3nc(-c4cc(F)cc(F)c4)c(=O)n(CCC#N)c3n2)c1`, the “activity change, positive = activation” value was -64.4%.
For `CCNc1ncc2nc(-c3cccs3)c(=O)n(CCC#N)c2n1`, the “activity change, positive = activation” value is -62.5%.

The next assay addresses Tumor susceptibility gene 101 protein (Homo sapiens) (UniProt Q99816). The experiment in a line: qHTS Assay for Iinhibitors of HIV-1 Budding by Blocking the Interaction of PTAP/TSG101: Hit Validation (AID 651600; active = well fitted curve in the direction sought with a large enough effect; an effect the other way counts as inactive or inconclusive; also: nearly all actives have a fitted effect of over 70% in size; also: potency is read from the fitted curve at half-maximal effect). The note with it: PTAP peptide/TSG101 UEV interaction, biochemical assay; series mostly up to 57.5 µM; activity change, negative = inhibition: at the top concentration. In short, it runs like this:
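Compounds are added to the Tsg101 binding domain (10 uM final) in pH 7.5 HEPES buffer. FITC-PTAP peptide follows at 50 nM final. After 20 min at r.t., polarized FITC emission is measured.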
Turning to `Cc1cc(/C=C2\SC(=S)N(Cc3ccco3)C2=O)c(C)n1-c1cccnc1`, the Potency is 25.9 µM (active).
For `COc1cccc(/C(O)=C/c2nc3ccc(C(=O)NCCc4ccc(Cl)cc4)cc3[nH]c2=O)c1`, the “activity change, negative = inhibition” value was -2.91%.
Regarding `Cc1c2ccccc2nc2c(F)c(NCCO)c(F)c(F)c12`, the Potency is 8.19 µM (active).
Regarding `c1ccc(-c2cnn3c(-c4ccccc4)c(-c4ccccc4)nc3n2)cc1`, the “activity change, negative = inhibition” value was -69.3%.
Consider `O=c1c(/C=C(\O)c2ccccc2)nc2ccccc2n1-c1ccccc1`, for which the Potency is 16.3 µM (active).
`O=C(OCCN1C(=O)c2cccc3c(N4CCOCC4)ccc(c23)C1=O)c1ccc(Cl)cc1Cl`: the Potency was 4.61 µM (active).
